# Results filed as inconclusive are left out. For part of these data: Entries with a potency or affinity are not part of this list. Active and inactive are the calls of the source.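 The calls were made as follows, unless noted: active = thallium flux through the channel raised or lowered by more than 3 SD from vehicle-only wells, actives on both sides; inactive = the rest.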
# How the values were obtained:
# [1] = polyglutamine-triggered caspase-3 activation inhibitors, cell-based (AID 1583); settings: polyglutamine-induced caspase-3 activation, cell assay; stronger effect = higher value;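 tested at 10 µM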
# [2] = suppressors of polyQ aggregation in yeast, 75Q-TubU reporter (AID 1593); settings: Yeast 75Q polyglutamine aggregation reporter
# [3] = rescue of polyQ-huntingtin neuronal dysfunction in worms, whole organism, C. elegans mechanosensory neurons, N-terminal huntingtin (AID 1599); settings: touch response, stronger effect = higher value
# [4] = inhibitors of mitochondrial cytochrome c release, biochemical, purified mitochondria (AID 1603); settings: stronger effect = lower value;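 also: mouse liver mitochondria challenged with calcium chloride; signal normalized to the plate average as 100%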
# [5] = inhibitors of polyQ protein aggregation (AID 1604); settings: polyglutamine-induced protein aggregation inhibition assay; stronger effect = higher value; tested at 2.5 µM
# [6] = enhancers of glutamate uptake in motor neurons, MN-1 cell line (AID 1612); settings: MN-1 motor neuron cells, stronger effect = higher value;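 also: tested at 1 µM final; 0% = mean of DMSO vehicle wells on each plate; positive means more glutamate uptake than control and negative means less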
# [7] = suppressors of polyglutamine aggregation in yeast, 75Q-TubH (AID 1616); settings: S. cerevisiae 75Q-TubH polyglutamine aggregation suppression; stronger effect = higher value
# [8] = hESC survival regulators, cell-based (AID 493140; call rule not given here;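 also: cells exposed to compounds for four days before counting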); settings: human embryonic stem cell survival screen; stronger effect = higher value
# F380Y/beta1 = test: modulators of BK channel variants, profiling panel, selectivity assay, cell-based, U2OS BacMam, thallium flux, beta subunits (AID 1259406); settings: at 30 µM;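 also: initial slope of Thallos dye fluorescence rise after thallium is added; log ratio against the mean of 0.3% DMSO vehicle wells on the same plate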
# F380Y/beta4 = test: as above; settings: at 30 µM
# R275C/beta4 = test: as above; settings: at 30 µM
# R275C/Slo1WT/beta2 = test: as above; settings: at 30 µM
# [9] = test system: Neuropilin-2 / VEGF-C interaction (human); test: inhibitors of NRP2–VEGF-C binding, biochemical, microplate binding format, z-score (AID 743281; call rule not given here); settings: microplate NRP2/VEGF-C binding assay; stronger effect = lower value
# [10] = test system: Aerobactin synthetase IucA (Klebsiella pneumoniae); test: IucA aerobactin synthetase inhibitors, biochemical, Tocris library, absorbance (AID 1345561; call rule not given here;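 also: 100% = enzyme without compound and 0% = no enzyme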); settings: purified IucA enzyme assay, absorbance (OD) read-out; stronger effect = lower value;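 tested at 8 µM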
# [11] = growth inhibition of DIPG glioma cells, dose response, cell-based, JHH-DIPG-1, MIPE4.0, CellTiter-Glo, qHTS (AID 1347062; cut-off not given, nearly all actives have AC50 up to about 27 µM); settings: JHH-DIPG-1 viability, CellTiter-Glo ATP luminescence
# [12] = circadian clock period modulators, cell-based, LOPAC library, luminescence reporter (AID 2774; call rule not given here;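 also: values are relative to mean of DMSO wells on each plate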); settings: circadian reporter cells, at 7 µM, actives lie on both sides
# [13] = test system: Hepatitis C virus NS3 helicase; test: HCV NS3 helicase inhibitors, primary screen, biochemical, fluorescence polarization, LOPAC1280 library (AID 687035; in the data active = inhibition above about 37%); settings: Purified HCV NS3 helicase, Cy5-dT15 ssDNA binding fluorescence polarization; stronger effect = higher value; concentration not given here
# [14] = Cy5 fluorescence quenching or enhancement artefacts, artefact control for HCV NS3 helicase inhibitor project, biochemical, LOPAC1280 (AID 687037; call rule not given here); settings: Cy5-DNA-NS3h complex fluorescence interference counterscreen
# [15] = phospholipid biosynthesis inhibitors in animal cells, primary screen, cell-based, LOPAC library, screen 4 (AID 1347384; call rule not given here); settings: phospholipid biosynthesis inhibition screen, at 10 µM
# [16] = modifiers of HSF1 nuclear foci, imaging, Selleck Cancer Library (AID 1347162; in the data active = plate-normalised HSF1 focus index below about 0.46); settings: human cells, at 10 µM; SSMD: measured here: HSF1 foci SSMD mean; cell count: measured here: cell number; plate-normalised HSF1 focus index: stronger effect = lower value
structure (smiles),measurement,setting,value
C[N+]1(C)CCCC(OC(=O)C(O)(c2ccccc2)c2ccccc2)C1 (centres undefined),inhibition,[1],-22.1%
same,score,[2],1.26
same,rescue above control,[3],-3.59
same,cytochrome c release ratio,[4],1.17
same,inhibition of aggregation,[5],55%
same,glutamate uptake change,[6],-13.3%
same,aggregation suppression score,[7],1.44
same,survival,[8],8 (inactive)
same,log fold change Tl+ flux,F380Y/beta1,-0.0251 (inactive)
same,log fold change Tl+ flux,F380Y/beta4,0.0149 (inactive)
same,log fold change Tl+ flux,R275C/beta4,0.0435 (inactive)
same,log fold change Tl+ flux,R275C/Slo1WT/beta2,0.0306 (inactive)
CC(C(=O)O)c1ccc(-c2ccccc2)c(F)c1 (centres undefined),inhibition,[1],20.8%
same,score,[2],0
same,rescue above control,[3],19
same,cytochrome c release ratio,[4],0.68
same,inhibition of aggregation,[5],29%
same,glutamate uptake change,[6],14.1%
same,aggregation suppression score,[7],0.00404
same,survival,[8],4.67 (inactive)
same,z-score,[9],-0.82 (inactive)
same,remaining activity,[10],123% (inactive)
same,outcome,[11],inactive
same,log fold change Tl+ flux,F380Y/beta1,0.0374 (inactive)
same,log fold change Tl+ flux,F380Y/beta4,0.0328 (inactive)
same,log fold change Tl+ flux,R275C/beta4,0.0279 (inactive)
same,log fold change Tl+ flux,R275C/Slo1WT/beta2,0.0126 (inactive)
Cc1cccc(C)c1NC(=O)C1CCCCN1C (centres undefined),z-score,[9],-0.136 (inactive)
same,log fold change Tl+ flux,F380Y/beta1,0.0319 (inactive)
same,log fold change Tl+ flux,F380Y/beta4,0.00629 (inactive)
same,log fold change Tl+ flux,R275C/beta4,-0.0225 (inactive)
same,log fold change Tl+ flux,R275C/Slo1WT/beta2,-0.0173 (inactive)
CNCCC(Oc1ccc(C(F)(F)F)cc1)c1ccccc1 (centres undefined),period change,[12],-0.16 h (inactive)
same,survival,[8],3.58 (inactive)
same,inhibition,[13],-3% (inactive)
same,fluorescence ratio (interference),[14],1 (inactive)
same,remaining activity,[10],124% (inactive)
same,outcome,[15],inactive
same,log fold change Tl+ flux,F380Y/beta1,0.157 (active)
same,log fold change Tl+ flux,F380Y/beta4,0.225 (active)
same,log fold change Tl+ flux,R275C/beta4,0.301 (active)
same,log fold change Tl+ flux,R275C/Slo1WT/beta2,0.0335 (inactive)
CC[C@H]1OC(=O)[C@H](C)[C@@H](O[C@H]2C[C@@](C)(OC)[C@@H](O)[C@H](C)O2)[C@H](C)[C@@H](O[C@@H]2O[C@H](C)C[C@H](N(C)C)[C@H]2O)[C@](C)(OC)C[C@@H](C)C(=O)[C@H](C)[C@@H](O)[C@]1(C)O,z-score,[9],-0.251 (inactive)
same,outcome,[11],inactive
same,log fold change Tl+ flux,F380Y/beta1,0.0264 (inactive)
same,log fold change Tl+ flux,F380Y/beta4,0.00789 (inactive)
same,log fold change Tl+ flux,R275C/beta4,-0.0137 (inactive)
same,log fold change Tl+ flux,R275C/Slo1WT/beta2,-0.00092 (inactive)
COc1ccc(/C=C/C(=O)Nc2ccccc2C(=O)O)cc1OC,period change,[12],-0.165 h (inactive)
same,inhibition,[13],1% (inactive)
same,fluorescence ratio (interference),[14],1 (inactive)
same,z-score,[9],0.915 (inactive)
same,remaining activity,[10],119% (inactive)
same,outcome,[15],inactive
same,log fold change Tl+ flux,F380Y/beta1,-0.00383 (inactive)
same,log fold change Tl+ flux,F380Y/beta4,-0.0244 (inactive)
same,log fold change Tl+ flux,R275C/beta4,-0.0078 (inactive)
same,log fold change Tl+ flux,R275C/Slo1WT/beta2,0.0419 (inactive)
CCc1ccc(CCOc2ccc(CC3SC(=O)NC3=O)cc2)nc1 (centres undefined),z-score,[9],0.637 (inactive)
same,outcome,[11],inactive
same,SSMD,[16],-1.24
same,cell count,[16],7530
same,plate-normalised HSF1 focus index,[16],0.926 (inactive)
same,log fold change Tl+ flux,F380Y/beta1,0.0033 (inactive)
same,log fold change Tl+ flux,F380Y/beta4,0.017 (inactive)
same,log fold change Tl+ flux,R275C/beta4,-0.028 (inactive)
same,log fold change Tl+ flux,R275C/Slo1WT/beta2,-0.0116 (inactive)
CCCCC(=O)N(Cc1ccc(-c2ccccc2-c2nn[nH]n2)cc1)[C@H](C(=O)O)C(C)C,z-score,[9],-0.0697 (inactive)
same,log fold change Tl+ flux,F380Y/beta1,-0.0013 (inactive)
same,log fold change Tl+ flux,F380Y/beta4,-0.00671 (inactive)
same,log fold change Tl+ flux,R275C/beta4,0.0104 (inactive)
same,log fold change Tl+ flux,R275C/Slo1WT/beta2,0.0346 (inactive)
CS(=O)(=O)c1ccc(C2=C(c3ccccc3)C(=O)OC2)cc1,z-score,[9],-0.0129 (inactive)
same,outcome,[11],inactive
same,log fold change Tl+ flux,F380Y/beta1,0.00163 (inactive)
same,log fold change Tl+ flux,F380Y/beta4,-0.000569 (inactive)
same,log fold change Tl+ flux,R275C/beta4,0.00682 (inactive)
same,log fold change Tl+ flux,R275C/Slo1WT/beta2,0.00403 (inactive)
COc1ccc2c3c1O[C@H]1C[C@@H](O)C=C[C@@]31CCN(C)C2,inhibition,[1],-3.14%
same,score,[2],1.34
same,rescue above control,[3],0.01
same,cytochrome c release ratio,[4],0.63
same,inhibition of aggregation,[5],91.6%
same,glutamate uptake change,[6],5.19%
same,aggregation suppression score,[7],1.04
same,survival,[8],11.9 (inactive)
same,z-score,[9],0.00606 (inactive)
same,remaining activity,[10],110% (inactive)
same,outcome,[11],inactive
CCN1CCN(C(=O)N[C@@H](C(=O)N[C@@H]2C(=O)N3[C@@H]2SC(C)(C)[C@@H]3C(=O)O)c2ccccc2)C(=O)C1=O,survival,[8],1.83 (inactive)
same,log fold change Tl+ flux,F380Y/beta1,0.00225 (inactive)
same,log fold change Tl+ flux,F380Y/beta4,-0.0114 (inactive)
same,log fold change Tl+ flux,R275C/beta4,0.0304 (inactive)
same,log fold change Tl+ flux,R275C/Slo1WT/beta2,0.0399 (inactive)
CON=C(C(=O)NC1C(=O)N2C(C(=O)O)=C(COC(C)=O)CSC12)c1csc(N)n1 (centres undefined),log fold change Tl+ flux,F380Y/beta1,-0.0319 (inactive)
same,log fold change Tl+ flux,F380Y/beta4,0.0152 (inactive)
same,log fold change Tl+ flux,R275C/beta4,-0.0222 (inactive)
same,log fold change Tl+ flux,R275C/Slo1WT/beta2,-0.0319 (inactive)
COc1ccc(-c2oc3c(CC=C(C)C)c(O[C@@H]4O[C@H](CO)[C@@H](O)[C@H](O)[C@H]4O)cc(O)c3c(=O)c2O[C@@H]2O[C@@H](C)[C@H](O)[C@@H](O)[C@H]2O)cc1,z-score,[9],0.976 (inactive)
same,log fold change Tl+ flux,F380Y/beta1,0.00909 (inactive)
same,log fold change Tl+ flux,F380Y/beta4,-0.0291 (inactive)
same,log fold change Tl+ flux,R275C/beta4,-0.0348 (inactive)
same,log fold change Tl+ flux,R275C/Slo1WT/beta2,0.0155 (inactive)
CN(C)CCC(c1ccc(Cl)cc1)c1ccccn1 (centres undefined),inhibition,[1],-45.4%
same,score,[2],1.36
same,rescue above control,[3],7.64
same,cytochrome c release ratio,[4],0.61
same,inhibition of aggregation,[5],-12.5%
same,glutamate uptake change,[6],-7.91%
same,aggregation suppression score,[7],1.27
same,period change,[12],-0.5 h (inactive)
same,survival,[8],24.1 (inactive)
same,inhibition,[13],-6% (inactive)
same,fluorescence ratio (interference),[14],0.9 (inactive)
same,z-score,[9],0.208 (inactive)
same,outcome,[15],inactive
same,log fold change Tl+ flux,F380Y/beta1,-0.0189 (inactive)
same,log fold change Tl+ flux,F380Y/beta4,0.0511 (inactive)
same,log fold change Tl+ flux,R275C/beta4,0.0326 (inactive)
same,log fold change Tl+ flux,R275C/Slo1WT/beta2,0.0403 (inactive)
CC1(C)S[C@@H]2[C@H](NC(=O)[C@H](N)c3ccc(O)cc3)C(=O)N2[C@H]1C(=O)O,survival,[8],6.33 (inactive)
same,log fold change Tl+ flux,F380Y/beta1,0.0448 (inactive)
same,log fold change Tl+ flux,F380Y/beta4,-0.0174 (inactive)
same,log fold change Tl+ flux,R275C/beta4,0.0282 (inactive)
same,log fold change Tl+ flux,R275C/Slo1WT/beta2,0.0404 (inactive)
CCC(=O)OCC(=O)[C@@]1(OC(=O)CC)[C@@H](C)C[C@H]2[C@@H]3CCC4=CC(=O)C=C[C@]4(C)[C@@]3(Cl)[C@@H](O)C[C@@]21C,log fold change Tl+ flux,F380Y/beta1,-0.203 (active)
same,log fold change Tl+ flux,F380Y/beta4,-0.237 (active)
same,log fold change Tl+ flux,R275C/beta4,0.0199 (inactive)
same,log fold change Tl+ flux,R275C/Slo1WT/beta2,-0.0376 (inactive)

# From PubChem BioAssay
